Assay outcomes (PubChem)
DT40 TDP1 CPT: qHTS for Inhibitors of human tyrosyl-DNA phosphodiesterase 1 (TDP1): qHTS in cells in presence of CPT | chicken DT40 Tdp1-/-;hTDP1 cells + 20 nM CPT, ATP luminescence, 48 h | actives 12% (n = 420,000) | Potency, µM (highest dose often 46.2 µM), for the others: at the highest dose activity change, negative = growth inhibition, actives largely listed as inhibitors; also: potency is read from the fitted curve at half-maximal effect; nearly all actives have a fitted effect of over 55% in size
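Cell growth measured by CellTiter-Glo luminescence after a minimum 48 h, 37 C compound exposure with 20 nM CPT in Tdp1-knockout DT40 cells stably expressing hTDP1, seeded 400/well; qHTS titration format.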
VP16 counter: VP16 counterscreen qHTS for inhibitors of ROR gamma transcriptional activity; Drosophila S2 Gal4-VP16 UAS-luciferase, luminescence, 20 h; Potency, µM (series often up to 53.6 µM), without a hit: at the highest dose activity, negative = inhibition, hits mostly inhibitors; actives 3.5% (n = 310,000);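 also: Gal4-VP16 expression switched on by copper sulfate through the metallothionein promoter; potency is read from the fitted curve at half-maximal effect; nearly all actives have a fitted effect of over 50% in size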
IL1B secr inh: qHTS for Inhibitors of Inflammasome Signaling: IL-1-beta AlphaLISA Primary Screen; THP-1 LPS/ATP IL-1B secretion, AlphaLISA, 16 h; hits give low values; activity change, % at 57.5 µM; actives 4.7% (n = 360,000); AID 743279, 2014; in the data active = activity change below about -50%; inconclusive = mostly about -30% to -49%
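Secreted IL-1B measured by AlphaLISA bead assay after 16 h compound exposure of THP-1 cells; compounds (final up to 57.5 uM) added 1 h before LPS (250 ng/mL) and ATP (1.25 mM) stimulation; lower signal means less secretion.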
ELG1 DNA repair: qHTS screen for small molecules that inhibit ELG1-dependent DNA repair in human embryonic kidney (HEK293T) cells expressing luciferase-tagged ELG1 | AID 504467, 2011 | actives 2.3% (n = 330,000) | Potency, µM (series often up to 46.1 µM), without a hit: top-dose activity change, negative = inhibition, most hits filed as inhibitors | HEK293T ELG1-luciferase reporter, luminescence, 16 h; DNA damage induced by 5-fluorouridine; also: potency is read from the fitted curve at half-maximal effect; nearly all actives have a fitted effect of over 55% in size
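Luminescence from the luciferase reporter, measured 30 min after ONE-Glo reagent at room temperature, was the read-out. Beforehand, 2,000 cells per well were exposed for 16 hr at 37 °C to 5-fluorouridine together with compound or vehicle.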
RORg inh: qHTS for inhibitors of ROR gamma transcriptional activity | Drosophila S2 Gal4-RORgamma UAS-luciferase reporter, 20 h | Potency, µM (doses to about 53.6 µM), without a hit: top-dose activity change, negative = inhibition, usual class: inhibitors | actives 5.4% (n = 310,000) | AID 2551, 2010; also: potency is read from the fitted curve at half-maximal effect; nearly all actives have a fitted effect of over 60% in size
Target sequence (P51450 whole entry, looked up, the tested form may be a part): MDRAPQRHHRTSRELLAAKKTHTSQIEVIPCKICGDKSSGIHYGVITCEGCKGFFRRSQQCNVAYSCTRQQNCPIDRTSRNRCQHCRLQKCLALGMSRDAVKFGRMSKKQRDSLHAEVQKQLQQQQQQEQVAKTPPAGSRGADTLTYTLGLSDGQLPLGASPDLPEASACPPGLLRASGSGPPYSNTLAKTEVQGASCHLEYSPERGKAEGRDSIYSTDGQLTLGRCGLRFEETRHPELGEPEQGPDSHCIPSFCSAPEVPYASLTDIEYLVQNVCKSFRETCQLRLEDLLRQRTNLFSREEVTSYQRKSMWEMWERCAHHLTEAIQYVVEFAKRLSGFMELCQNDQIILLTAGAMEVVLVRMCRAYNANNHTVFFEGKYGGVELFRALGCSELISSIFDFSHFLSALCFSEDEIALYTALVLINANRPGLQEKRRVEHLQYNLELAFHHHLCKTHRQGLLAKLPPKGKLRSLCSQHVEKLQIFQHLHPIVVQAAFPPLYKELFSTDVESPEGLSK
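Read-out: Photinus luciferase luminescence; inhibitors lower reporter signal. Insect Schneider cells with Gal4-ROR gamma fusion under metallothionein promoter, UAS reporter; 700 uM final copper sulfate induction, 20 hr, ambient temperature.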
DT40 TDP1 no CPT: qHTS for Inhibitors of human tyrosyl-DNA phosphodiesterase 1 (TDP1): qHTS in cells in absence of CPT | Potency, µM (highest dose often 46.2 µM), without a hit: at the top dose activity change, negative = growth inhibition, most hits filed as inhibitors | DT40 Tdp1-/- hTDP1 cells, no CPT, ATP luminescence, 48 h | actives 15% (n = 420,000); also: potency is read from the fitted curve at half-maximal effect; nearly all actives have a fitted effect of over 55% in size
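Chicken DT40 Tdp1-/- cells complemented with human TDP1, screened without camptothecin (DMSO vehicle only), 400 cells/well. Compounds pin-transferred, cells incubated at 37 °C for at least 48 hr. Growth read as ATP-dependent luminescence (CellTiter-Glo, 30 min at RT).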
An asterisk follows results filed as active; ? = inconclusive; . = no result given; [ ] = dose if it differs, or a comment. Compounds with a hit are over-represented: about 21% of the library has one in this group of screens. Unless noted, calls follow the shape of the dose curve; as a rule, active = well fitted curve in the direction sought with a large enough effect; inconclusive = small, poorly fitted or top-dose-only effect, or another doubt; inactive = no such curve, though single readings can be large; an effect the other way counts as inactive or inconclusive. % is scaled to controls: 0 for no effect and ±100 for the full control effect.

SMILES	DT40 TDP1 CPT	VP16 counter	IL1B secr inh	ELG1 DNA repair	RORg inh	DT40 TDP1 no CPT
Cc1ccc(-c2cc(C(=O)N3CCN(C(=O)c4ccco4)CC3)no2)cc1	?	.	-13.7	-11.3%	2.5%[0.365 µM]	-12.8%
COc1ccc(OC)c(NC(=O)c2cc3c(=O)oc4ccccc4c3s2)c1	-2.8%	.	.	.	.	-6.0%
O=C(OCCOc1ccc(Cl)cc1)c1cc(S(=O)(=O)N2CCCCC2)ccc1N1CCOCC1	13µM*	.	12.1	.	.	?
Cn1cc(CN2CCC(C(=O)NC(c3ccc(F)cc3)c3ccc4ccccc4n3)CC2)c2ccccc21 (stereo unspecified)	11.6µM*	.	-80.7*	.	.	7.31µM*
COc1ccc(C(=O)NCCNC(=O)c2ccccn2)cc1	-1.0%	6.7%	5.3	23.3%	12.7%	-8.3%
Oc1ccc(C(=S)N2CCCCCC2)cc1	-16.8%	6.1%	2.6	4.0%	8.2%	-3.1%
CCC(C(=O)NCCc1ccc(SC)cc1)n1nc(C)c2sc3ccccc3c2c1=O (stereo unspecified)	?	.	.	.	.	23.1µM*
CCCCCCCCN1C(=O)[C@H](CC(=O)NCCC(C)C)C[C@@]2(C(=O)OC)CC(C)(C)CC=C12	?	.	-7.4	.	.	?
C=CCNC(=O)C1CCN(c2ccc(S(=O)(=O)N3CCOCC3)cc2[N+](=O)[O-])CC1	-3.4%	4.6%	22.4	2.6%	18.8%	?
CCc1ccccc1NC(=O)c1ccc(Cn2nc(N3CCN(c4ccccc4)CC3)ccc2=O)o1	14.6µM*	.	.	.	.	11.6µM*
COc1ccc(NC(=O)c2ccc(-c3ccccc3C(F)(F)F)o2)cc1	?	3.6%	2.4	?	7.3%	16.4µM*
CCOC(=O)C1=C(C)OC(=Cc2ccc(OC)cc2)C1=O	-0.4%	.	11.3	.	.	-2.1%
COc1ccccc1CNc1nc(NCCOc2ccccc2)c2sccc2n1	5.8µM*	.	-92.5*	.	.	5.8µM*
O=[N+]([O-])c1cc(NS(=O)(=O)c2ccc(Cl)nc2)ccc1Cl	?	.	-1.6	-16.7%	.	16.4µM*
CCc1nc2c(cnn2-c2ccc(Cl)cc2)c(=O)n1-c1ccc2c(c1)OCCO2	?	7.3%	12.1	0.0%	-3.4%	18.4µM*
CCOC(=O)C1=CN(Cc2cccc(F)c2)S(=O)(=O)N(C)C1c1ccc(F)c(Cl)c1 (stereo unspecified)	?	.	15.5	?	.	16.4µM*
Cc1ccc2c(Cl)cc(Cl)c(OCC(=O)NCc3ccco3)c2n1	.	11.2µM*	.	-18.9%	7.08µM*	.
O=C1C(Cl)=C(Nc2ccccc2O)C(=O)N1c1ccccc1	?	-0.4%	3.8	?	-0.2%	?
CC(=O)c1ccc(OCc2cc(C(=O)N3CCC[C@H]3CO)no2)cc1	-23.6%	0.0%	0.0	20.7%	-3.0%	0.3%
COc1ccc2c(c1)O[C@H](c1cccc(C(F)(F)F)c1)[C@@H](O)C2=O	.	-5.3%[10 µM]	.	.	3.6%[10 µM]	.
CC(=NNC(=O)c1ccncc1)c1ccccc1O	0.184µM*	.	156.2	.	.	0.13µM*
Cc1cccc(Cl)c1NC(=O)NCCCN1CCCCC1C (stereo unspecified)	3.7%	.	-14.7	.	.	15.0%
COc1ccc(NS(=O)(=O)c2cccc(C(=O)N(C)Cc3ccc(SC)cc3)c2)cc1	?	.	-0.6	?	.	?
COc1ccc2nccc(/C=C/c3ccc(N(C)C)cc3)c2c1	?	.	.	.	.	11.2µM*
CC(=Nc1ccccc1C(F)(F)F)c1ccncc1	1.4%	-6.2%	-0.1	9.7%	-21.1%	-3.9%
SMILES	DT40 TDP1 CPT	VP16 counter	IL1B secr inh	ELG1 DNA repair	RORg inh	DT40 TDP1 no CPT
Cc1cccc(NC(=O)c2ccc3c(Cl)c4c(nc3c2)CCCC4)n1	?	5.5%	-21.8	?	-14.6%	20.6µM*
CC(=O)/C(=N\Nc1ccccc1Cl)Sc1cccc2cccnc12	?	4.47µM*	-16.1	6.5%	2.82µM*	-91.9%
COc1cccc(-n2c(C)nc3c(cnn3-c3ccc(Cl)cc3)c2=O)c1	8.2µM*	?	-19.6	?	24.7%	7.31µM*
CN(C)c1ccc(CCc2ccc(N)cc2)cc1	11.0%	.	-4.8	.	.	-21.9%
C[C@@H](O[C@H]1OCCN(Cc2n[nH]c(=O)[nH]2)[C@H]1c1ccc(F)cc1)c1cc(C(F)(F)F)cc(C(F)(F)F)c1	18.8µM*	.	.	.	.	21.1µM*
Cc1nc(CC(=O)Nc2ccc(C)c(C)c2)cs1	7.6%	.	.	.	.	-14.6%
CC(=O)N1CCc2cc(S(=O)(=O)CCC(=O)NCCc3ccc(Cl)cc3)ccc21	?	11.8%	10.8	0.7%	-0.7%	?
CC(=O)Oc1ccc(/C=c2\sc3ncnn3c2=O)cc1	20.6µM*	-1.8%	0.0	2.4%	-29.8%	?
O=CNc1c(Br)cc2c(c1Br)Cc1cc(Br)ccc1-2	-16.7%	.	9.7	.	.	-9.9%
Cc1nc2c(C(=O)NCc3ccccc3Cl)cnn2c(C)c1Cc1c(F)cccc1Cl	8.2µM*	.	.	.	.	8.2µM*
Cc1ccccc1C(=O)NCCN1CCC(n2c(=O)[nH]c3ccccc32)CC1	?	.	-7.3	.	.	-22.6%
NC(=O)C(c1cccc(Cl)c1)c1ncc(C(F)(F)F)cc1Cl (stereo unspecified)	-4.6%	-1.6%	10.6	3.9%	2.1%	-3.4%
CCCSc1nc(-c2ccccc2)[nH]c1S(=O)(=O)c1ccc(C)cc1	?	.	.	.	.	18.4µM*
COc1ccc([C@H]2C(C(=O)O)=C[C@@H](CC3CCCC3)N2S(=O)(=O)c2ccc(C)cc2)cc1OC	6.0%	.	20.5	2.2%	.	-1.0%
CCNc1c(NC(=O)C2CCC(C)CC2)c(=O)oc2ccccc12 (stereo unspecified)	?	-5.3%	55.3	1.8%	4.6%	?
